# From PubChem BioAssay (EPA / NIEHS)
# Active and inactive are the calls of the source. Rule for the calls: active = hit-call score of the fitted dose curve at least 0.9, where 1 is the maximum; inactive = score below 0.9.
# Read-out: Interleukin-1 alpha (IL1a), IL1A (gene 3552)
# Experiment: BSK_LPS_IL1a: BioMAP Diversity Plus: LPS Assay for Interleukin-1 alpha (IL1a) Biomarker Activity (AID 2283080)
# Details: primary human HUVEC with PBMC; actives raise or lower the signal
# Protocol: BSK_LPS is a cell-based, multiplexed-readout assay that uses umbilical vein endothelium and peripheral blood mononuclear cells, a human vascular primary cell co-culture, with measurements taken at 24 hours after chemical dosing in a 96-well plate.BSK_LPS_IL1a is an assay component measured in the BSK_LPS assay. It measures IL-a antibody related to regulation of gene expression using ELISA technology.Data from the assay component BSK_LPS_IL1a was analyzed into 1 assay endpoint. This assay endpoint, BSK_LPS_IL1a, was analyzed with bidirectional fitting relative to DMSO as the negative control and baseline of activity. Using a type of binding reporter, gain or loss-of-signal activity can be used to understand changes in the signaling as they relate to the gene IL1A. Furthermore, this assay endpoint can be referred to as a primary readout, because this assay has produced multiple assay endpoints where this one serves a signaling function. To generalize the intended target to other relatable targets, this assay endpoint is annotated to the cytokine intended target family, where the subfamily is interleukins.
# The levels of cell surface (or secreted, indicated by the prefix "s") biomarker endpoints were measured by ELISA. Overt cytotoxicity to cells in confluent adherent cultures (all systems other than the BT system) was assessed by measuring total protein levels using sulforhodamine B (SRB) staining in parallel cultures at the time of biomarker measurements, indicated as SRB endpoints. For proliferation assays for adherent cell types, individual cell types are cultured at sub-confluence and relative cell numbers quantified by SRB staining at time points optimized for each system (48 h: 3C and CASM3C systems; 72 h: BT and HDF3CGF systems; 96 h: SAg system). SRB was performed by staining cells with 0.1% SRB after fixation with 10% TCA and reading wells at 560 nm.Viability and proliferation of PBMC (T cells) was quantified by Alamar Blue reduction for the SAg and BT systems. For PBMC viability (referred to as PBMC Cytotoxicity within the assay endpoint names), cells were plated (75,000/well in a 96-well plate) and then chemical samples added for 1 h before addition of activators, SEB and TSST-1 (20 ng/mL final concentration each). Cells were incubated for 90 h. Then, Alamar Blue (20 uL/well) (Invitrogen, Cat DAL1100) was added for 6 h, and the plates were read with a fluorescence microplate reader at 546/580 nm (excitation/emission). For PBMC proliferation, cells were plated and activated as above but incubated for only 16 h prior to addition of Alamar Blue. Plates were read after 6 h.
Compound,AC50,outcome
CCOC(=O)O[C@H](C)OC(=O)c1ccc2c(c1)cc(C(=O)NC1CCN(C(C)C)CC1)n2Cc1cc(-c2ccc(Cl)s2)on1,6.55 µM (active),
Cc1cc(F)ccc1-c1cc(N2CC[C@@H](O)[C@H]2CO)ncc1N(C)C(=O)C(C)(C)c1cc(C(F)(F)F)cc(C(F)(F)F)c1,9.95 µM (active),
Cc1c2ccccc2c(C)c2c1ccc1ccccc12,26.8 µM (active),
Cc1ccc2oc(CN(Cc3ccccc3)C(=O)Nc3c(F)cc(F)cc3F)c(-c3ccc(Cl)cc3)c2c1,,inactive
CCCCCCCCN(C)CCCCCCCC,,inactive
Cc1occc1C(=O)Nc1ccc(C(=O)N2CCC(F)(F)/C(=C\C(=O)N3CCC(N4CCCCC4)CC3)c3ccccc32)cc1,,inactive
c1ccc2n[nH]nc2c1,,inactive
COc1cc(C(=O)NC2CCN(C)CC2)ccc1Nc1ncc2c(n1)N(C1CCCC1)CC(F)(F)C(=O)N2C,6.03 µM (active),
O=c1ccc2ccccc2o1,,inactive
c1ccc(C[n+]2cccc3ccccc32)cc1,,inactive
CN1C(=O)CC[C@H]1c1cccnc1,,inactive
CCCCCCCCOc1ccc(C(=O)c2ccccc2)c(O)c1,,inactive
CCCC(=O)OCCC(C)C,,inactive
COc1ccc2cc(S(=O)(=O)N[C@H](CC(=O)N[C@H](Cc3ccc(CN4[C@H](C)CCC[C@@H]4C)cc3)C(=O)N(C)C(C)C)c3ccc4c(c3)OCO4)ccc2c1,14.5 µM (active),
CC(O)CC(C)(C)O (stereo not given),,inactive
Cc1cn([C@H]2C[C@H](N=[N+]=[N-])[C@@H](CO)O2)c(=O)[nH]c1=O,,inactive
CCCCCc1ccc(N)cc1,,inactive
CCCCCCCCCCCO,,inactive
CCO[Si](CCCNC(N)=O)(OCC)OCC,,inactive
O=C(O)Cc1cc(I)c(Oc2ccc(O)c(I)c2)c(I)c1,,inactive

Compound,AC50,outcome
O=C(O)c1ccccc1-n1cc(C(=O)O)c(=O)c2cc(Nc3c(F)cc(F)cc3Cl)c(Cl)cc21,,inactive
CN(C)c1ccc(C(=C2C=CC(=[N+](C)C)C=C2)c2ccc(N(C)C)cc2)cc1,0.147 µM (active),
O=CCCCC=O,32.9 µM (active),
CCCCCCCCCCCCO,36.3 µM (active),
Cc1cc2c(cc1C(F)(F)F)N(C(=O)Nc1ccc(Oc3cccnc3C)nc1)CC2,3.65 µM (active),
CCN(CC)C(=O)c1cc(S(=O)(=O)Cc2ccccc2)c(N2CCC(c3ccccc3)CC2)cc1N(CC)CCN(C)C,8.53 µM (active),
CCCCCCCCCC(=O)O,,inactive
CC(C)(C)c1cc(/C=C2\SC(N)=NC2=O)cc(C(C)(C)C)c1O,11.5 µM (active),
COCC(C)OCC(C)OCC(C)O (stereo not given),,inactive
CCCCCCCC[Si](OCC)(OCC)OCC,,inactive
CCCOC(=O)c1cc(O)c(O)c(O)c1,,inactive
CC(C)(C)c1csc(-c2cc3cc(OCc4ccccc4CC(=O)O)ccc3o2)n1,20.5 µM (active),
CC(=O)N1CCN(c2ccc(OC[C@H]3CO[C@](Cn4ccnc4)(c4ccc(Cl)cc4Cl)O3)cc2)CC1,35.6 µM (active),
CC[C@@H]1C[C@H](N(Cc2cc(C(F)(F)F)cc(C(F)(F)F)c2)C(C)=O)c2cc(C(F)(F)F)ccc2N1C(=O)OC(C)C,,inactive
CO[C@H]1/C=C/O[C@@]2(C)Oc3c(C)c(O)c4c(O)c(c(/C=N/N5CCN(C)CC5)c(O)c4c3C2=O)NC(=O)/C(C)=C\C=C\[C@H](C)[C@H](O)[C@@H](C)[C@@H](O)[C@@H](C)[C@H](OC(C)=O)[C@@H]1C,,inactive
O=C(O)c1ccccc1C(=O)OCc1ccccc1,,inactive
CC(C)(c1cc(Br)c(O)c(Br)c1)c1cc(Br)c(O)c(Br)c1,29.9 µM (active),
Oc1ccccc1,,inactive
CC1=CC(=O)/C(=C(/C)O)C(=O)O1,20 µM (active),
CCN(Cc1cccnc1)C(=O)c1cccc(Cl)c1[C@]1(C)C(=O)N(Cc2ccc(OC)cc2OC)c2ccc(Cl)cc21,4.18 µM (active),
